Records with an inconclusive call do not appear. Calls of active or inactive are those of the source. The calls were made as follows: active = hit-call score of the fitted dose curve at least 0.9, where 1 is the maximum; inconclusive = response in the unintended direction; inactive = score below 0.9.
target: human Peroxisome Proliferator-activated Receptor delta (PPARd), PPARD (gene 5467) (UniProt Q03181); test: ATG_PPARd_TRANS: Attagene TRANS-FACTORIAL HepG2 Assay for human Peroxisome Proliferator-activated Receptor delta (PPARd) (AID 2283002)
Procedure: ATG_TRANS is a cell-based, multiplexed-readout assay that uses HepG2, a human liver cell line, with measurements taken at 24 hours after chemical dosing in a 24-well plate.ATG_PPARd_TRANS is one of 30 assay component(s) measured or calculated from the ATG_TRANS assay. It is designed to make measurements of mRNA induction, a form of inducible reporter, as detected with fluorescence intensity signals by Reverse transcription polymerase chain reaction (RT-PCR) and Capillary electrophoresis technology.Data from the assay component ATG_PPARd_TRANS was analyzed into 1 assay endpoint. This assay endpoint, ATG_PPARd_TRANS, was analyzed in the positive analysis fitting direction relative to DMSO as the negative control and baseline of activity. Using a type of inducible reporter, measures of mRNA for gain-of-signal activity can be used to understand the reporter gene at the transcription factor-level as they relate to the gene PPARD. Furthermore, this assay endpoint can be referred to as a primary readout, because this assay has produced multiple assay endpoints where this one serves a reporter gene function. To generalize the intended target to other relatable targets, this assay endpoint is annotated to the nuclear receptor intended target family, where the subfamily is non-steroidal.
Human liver HepG2 cells are transiently transfected with multiple reporter transcription units (MRTUs) in 6-well plates using FuGene 6 reagent (Roche; 3 ml FuGene/1 mg DNA). The MRTU constructs are regulated by a cis-regulating element (promoter). […] A major difference between the CIS and TRANS system is that in CIS activities of endogenous TFs are measured, whereas the TRANS assay evaluates changes in activities of exogenous, chimeric NR-Gal4 proteins. […] At the end of 24 hour incubation, total RNA was isolated using TriZol reagent (Invitrogen). The isolated RNA is then reverse-transcribed using oligo(dT) primer and Mo-MLV reverse transcriptase (Invitrogen) with DNAse I (Ambion) treatment for 30 min. The one-tenth of the produced cDNA was amplified by PCR using Taq DNA polymerase (Invitrogen) and two reporter sequence-specific primers. The PCR products were fluorescently labeled by primer extension with 6-arboxyfluorescein (6-FAM) 5'-labeled reporter sequence-specific primer (2 min at 95 C, 20 s at 68 C and 10 min at 72 C) and these products were digested with 5U of HpaI (New England Biolabs) for 2h at 37 C. The fragments were purified using Qiaquick PCR columns (Qiagen), analyzed on an ABI 3130xL genetic analyzer (Applied Biosystems) with peak positions identified by using a set of X-rhodamine (ROX)-labeled MapMarker1000 molecular weight standards (BioVentures). The raw capillary electrophoresis data was processed using Attagraph software (Attagene).

Sequence of human Peroxisome Proliferator-activated Receptor delta (PPARd), PPARD (gene 5467) (Q03181 whole entry, looked up): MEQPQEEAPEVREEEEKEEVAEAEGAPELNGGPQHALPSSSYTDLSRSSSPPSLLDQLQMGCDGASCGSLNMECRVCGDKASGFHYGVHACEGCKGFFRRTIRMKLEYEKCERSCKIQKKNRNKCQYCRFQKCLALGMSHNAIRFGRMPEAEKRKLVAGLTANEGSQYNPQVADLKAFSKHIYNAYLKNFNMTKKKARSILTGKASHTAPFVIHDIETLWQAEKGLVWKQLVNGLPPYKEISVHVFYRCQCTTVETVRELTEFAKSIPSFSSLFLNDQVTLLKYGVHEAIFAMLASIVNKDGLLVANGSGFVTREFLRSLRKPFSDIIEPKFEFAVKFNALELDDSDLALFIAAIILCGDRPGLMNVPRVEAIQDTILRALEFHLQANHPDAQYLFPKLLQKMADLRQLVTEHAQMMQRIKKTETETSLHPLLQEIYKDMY

Structure (SMILES) | outcome
C=CC(=O)OCC(C)OCC(C)OCC(C)OC(=O)C=C (stereo not given) | inactive
CC1=CP(=O)(c2ccccc2)CC1 (stereo not given) | inactive
CC(C)c1ccc2ncccc2c1 | inactive
CC1=CC(C)C(C=O)CC1 (stereo not given) | inactive
N#Cc1ccc(C(c2ccc(C#N)cc2)n2cncn2)cc1 | inactive
CCCCCCCCCCCCc1ccc(O)cc1 | inactive
Cc1ccc2c(c1)CCCN2 | inactive
Nc1ccc(Cl)c(N)c1 | inactive
C=CCOC(=O)c1ccc(C(=O)OCC=C)c(C(=O)OCC=C)c1 | inactive
COC(C=C(C)CCC=C(C)C)OC | inactive
Cc1c[nH]c(=O)[nH]c1=O | inactive
CCN1CN(CC)CN(CC)C1 | inactive
CO[Si](CCCS)(OC)OC | inactive
O=C1CCCCCCCCCCC1 | inactive
C=Cc1cccc(C)c1 | inactive
Cc1ccccc1CCO | inactive
C1CCSC1 | inactive
CC(C=O)c1ccccc1 (stereo not given) | inactive
CCC(C)c1ccccc1 (stereo not given) | inactive
O=C(OCCc1ccccc1)c1ccccc1 | inactive

Structure (SMILES) | outcome
C=C(C)C(=O)OCCCCCCCCCCCC | inactive
CCC(C)C(=O)OCCc1ccccc1 (stereo not given) | inactive
Clc1cccnc1 | inactive
CCCCc1ccc(Cl)cc1 | inactive
N#Cc1ccc(C2CCCc3cncn32)cc1 (stereo not given) | inactive
CC1OC(=O)C(C)OC1=O (stereo not given) | inactive
CCOC(=O)OC(=O)OCC | inactive
C=CCCCCCCCCO | inactive
CCCCCC1=CCCC1=O | inactive
CC(C)OC(=O)c1ccccc1 | inactive
C=C[C@@]1(C)CC(=O)[C@]2(O)[C@@]3(C)[C@@H](O)CCC(C)(C)[C@@H]3[C@H](O)[C@H](OC(C)=O)[C@@]2(C)O1 | inactive
Oc1ccc(-c2ccccc2)c(Cl)c1 | inactive
COc1nccnc1CC(C)C | inactive
C=CC(=O)OCCCCCCOC(=O)C=C | inactive
CCC(C)N (stereo not given) | inactive
c1ccc2cnccc2c1 | inactive
OCCCc1ccccc1 | inactive
CCOC(=O)/C=C\C(=O)OCC | inactive
[Cl][Eu]([Cl])[Cl] | inactive
CC(C)(O)Cc1ccccc1 | inactive

From PubChem BioAssay (EPA / NIEHS)
